Test results from PubChem BioAssay (NCI).
Where “and” joins values, the source holds several entries; their conditions need not be identical. Equal values may be shown once. The panel holds about 79,000 compounds, 15% with a hit somewhere; the sample as a whole holds those more often. Calls of active or inactive are those of the source. Rule as the data show it: active = growth inhibition above about 70%; inactive = the rest.

assay: NCI Yeast Anticancer Drug Screen. Data for the sgs1 mgt1 strain (AID 161);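 also: 0% = growth of cultures given vehicle only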; conditions: S. cerevisiae sgs1 mgt1 strain, active compounds read high; at 50.0 µM unless noted
Outline: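 Growth of a repair-deficient yeast mutant was monitored after compound treatment and expressed as inhibition relative to vehicle-treated cultures.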

Compound | growth inhibition
Cc1ccc(S(=O)(=O)OCC2C3C=CC(C4C=CC43)C2COS(=O)(=O)c2ccc(C)cc2)cc1 (stereo not drawn) | -10% (inactive)
Nc1ncnc2c1ncn2CC(O)CN(CCO)CCO (stereo not drawn) | -3.7% (inactive)
CCCCCCCCCCCCCCCCCC(=O)N1CCN(C(=O)CCCCCCCCCCCCCCCCC)C1 | -4.3% (inactive)
CCOC(=O)c1c[nH]n(-c2ccccc2)c1=O | -4.75% (inactive)
CN(C)CCNC(=O)Nc1cccc2ccccc12 | -0.8% (inactive)
O=C1CCC(=O)N1C(c1ccccc1)c1ccccc1 | 5.85% (inactive)
COC(=O)c1ccccc1-c1ccccc1C(=O)O | -5.45% (inactive)
Cc1ccc(/C=C2\CCCC\C2=N\O)cc1 | 2.3% (inactive)
COc1ccc(OC)c2[nH]c(Sc3c([N+](=O)[O-])ncn3C)nc12 | -15.4% (inactive)
O=C(Nc1ccc([N+](=O)[O-])cc1C(=O)O)c1ccc([N+](=O)[O-])cc1 | 0.1% (inactive)
CCCCOC(=O)NC(=O)c1cc2cc(Cl)ccc2oc1=O | 13.9% (inactive)
O=C(O)c1cc(Cl)c2ccccc2c1O | 46.8% (inactive)
CCOC(=O)c1[nH]c(=O)[nH]c(=O)c1[N+](=O)[O-] | 7.15% (inactive)
O=C(O)Cc1ccc(O)cc1 | 8.6% (inactive)
CC(C(=O)O)N1C(=O)CNC1=O (stereo not drawn) | 1.15% (inactive)
Nc1cc(N)c(N)cc1N | 13% (inactive) and -4.9% (inactive)
CCCCOP(=O)(Nc1ccc([N+](=O)[O-])cc1)OCCCC | 91.1% (active)
O=C1C(N2CCCCC2)=C(c2ccccc2)c2ccccc21 | -3.6% (inactive)
Cc1ccc2c(c1)P(=O)(O)c1cc(C)ccc1S2 | 14.4% (inactive)
O=C(O)C1C2CCCC21 (stereo not drawn) | -4.75% (inactive)
Cc1ccc2nc(=O)c3cccnc3n2c1 | 29.9% (inactive)
O=C(NCc1ccccc1)C(=O)NCc1ccccc1 | -7.25% (inactive)
Cc1cc(OCC(=O)O)cc(C)c1C | -15.1% (inactive)

assay: NCI Yeast Anticancer Drug Screen. Data for the cln2 rad14 strain (AID 165);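 also: 0% = growth equal to vehicle treated cultures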; conditions: S. cerevisiae cln2 rad14 strain, active compounds read high; at 50.0 µM unless noted
Outline: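 Relative to vehicle controls, growth inhibition of compound-treated cln2 rad14 yeast was recorded.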

Compound | growth inhibition
O=C(C1=CCCCC1)c1ccc(-c2ccccc2)cc1 | -14.6% (inactive)
c1ccc2c(c1)C(=NCCCN1CCCCCCC1)c1cccn1-2 | -2.7% (inactive)
Cn1cnc([N+](=O)[O-])c1Sc1nc2cc(Cl)c(F)cc2[nH]1 | 8.5% (inactive)
COCCCC(=O)CNC(C)C | -15.4% (inactive)
O=C(CCS(=O)(=O)CCC(=O)c1ccc2ccccc2c1)c1ccc2ccccc2c1 | -35.3% (inactive)
NC(=O)Nc1ccccc1-c1ccccc1 | -26.4% (inactive)
Nc1nc(N)c2nc(SC34CC5CC(CC(C5)C3)C4)c(N)nc2n1 | -20.8% (inactive)
CC(C)(O)CCNc1ncnc2c1ncn2C1OC(CO)C(O)C1O (stereo not drawn) | -6.8% (inactive)
OC(CN1CCCC1)c1ccccc1 (stereo not drawn) | 28.6% (inactive)
O=C1c2ccccc2C(=O)N1CN1C(=O)c2ccccc2S1(=O)=O | 24.2% (inactive)
COc1ccccc1N=C(N)N/N=C/c1c[nH]c2ccccc12 | 17% (inactive)
CC(=O)Nc1nc(SCc2ccccc2)c2[nH]cnc2n1 | -43.5% (inactive)
CC1=CCCC2C(C=O)(C1)CC(C)C2(CO)CC/C(=C/CO)CO (stereo not drawn) | 32.8% (inactive)
CCCCC(C)(C)SCCC(=O)O | 10.9% (inactive)
CCCCCC[N+](C)(C)C | 6.75% (inactive)
CC(=NCCCCN=C(C)c1cc(O)cc(Br)c1O)c1cc(O)cc(Br)c1O.[Co] | 6.45% (inactive)
CN(Cc1cnc2nc(N)nc(N)c2n1)c1ccc(C(=O)NC(CCC(=O)OCc2c(Cl)cccc2Cl)C(=O)OCc2c(Cl)cccc2Cl)cc1 (stereo not drawn) | 36.2% (inactive)
Cc1ccc(S(=O)(=O)OCC2C3C=CC(C4C=CC43)C2COS(=O)(=O)c2ccc(C)cc2)cc1 (stereo not drawn) | -25.3% (inactive)
Nc1ncnc2c1ncn2CC(O)CN(CCO)CCO (stereo not drawn) | 8.2% (inactive)
CCCCCCCCCCCCCCCCCC(=O)N1CCN(C(=O)CCCCCCCCCCCCCCCCC)C1 | -19.2% (inactive)

Compound | growth inhibition
CCOC(=O)c1c[nH]n(-c2ccccc2)c1=O | -3.15% (inactive)
CN(C)CCNC(=O)Nc1cccc2ccccc12 | 16.6% (inactive)
O=C1CCC(=O)N1C(c1ccccc1)c1ccccc1 | -30.9% (inactive)
COC(=O)c1ccccc1-c1ccccc1C(=O)O | -13.8% (inactive)
Cc1ccc(/C=C2\CCCC\C2=N\O)cc1 | -10.2% (inactive)
COc1ccc(OC)c2[nH]c(Sc3c([N+](=O)[O-])ncn3C)nc12 | 8.55% (inactive)
O=C(Nc1ccc([N+](=O)[O-])cc1C(=O)O)c1ccc([N+](=O)[O-])cc1 | 18.5% (inactive)
CCCCOC(=O)NC(=O)c1cc2cc(Cl)ccc2oc1=O | 10.7% (inactive)
O=C(O)c1cc(Cl)c2ccccc2c1O | 31.6% (inactive)
CCOC(=O)c1[nH]c(=O)[nH]c(=O)c1[N+](=O)[O-] | 3.4% (inactive)
O=C(O)Cc1ccc(O)cc1 | 8.45% (inactive)
CC(C(=O)O)N1C(=O)CNC1=O (stereo not drawn) | -37.6% (inactive)
Nc1cc(N)c(N)cc1N | -1.7% (inactive) and 21.8% (inactive)
CCCCOP(=O)(Nc1ccc([N+](=O)[O-])cc1)OCCCC | 74% (active)
O=C1C(N2CCCCC2)=C(c2ccccc2)c2ccccc21 | -28.9% (inactive)
Cc1ccc2c(c1)P(=O)(O)c1cc(C)ccc1S2 | 22.4% (inactive)
O=C(O)C1C2CCCC21 (stereo not drawn) | 25.9% (inactive)
Cc1ccc2nc(=O)c3cccnc3n2c1 | 5.1% (inactive)
O=C(NCc1ccccc1)C(=O)NCc1ccccc1 | 3.5% (inactive)
Cc1cc(OCC(=O)O)cc(C)c1C | -18.6% (inactive)
